This is a sample that favours compounds with a hit; in the whole collection about 5.6% have one here.
PfG6PD inh: PfG6PD (Plasmodium falciparum) enzyme inhibition. AID 504690. PfGluPho enzyme, NADPH resazurin-diaphorase fluorescence. inhibition, % at 20 µM. 0.78% of 350,000 active;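 active = inhibition reaching at least a set limit at 20 µM in the primary screen, cut at about 59% in these data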
PHOSPHO1 block: PHOSPHO1 (human) inhibition; inhibition, % at 13.3 µM; Q8TCT1; 1.1% of 290,000 active; recombinant PHOSPHO1, absorbance phosphatase assay; in the data active = inhibition above about 60%
M18AAP inhibitor: PfM18AAP enzyme inhibition; recombinant PfM18AAP, H-Glu-NHMec fluorogenic cleavage; inhibition, % at 7.35 µM; 1.2% of 290,000 active;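 active = inhibition above the campaign mean inhibition over all tested compounds plus 3 SD, cut at about 28% in these data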
ALR H2O2 inh: blocks human ALR sulfhydryl oxidase activity; P55789; purified ALR, DTT oxidation, H2O2 HRP-luminol luminescence; inhibition, % (concentration not given with the values); 3.8% of 290,000 active; AID 485317;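 active = mean replicate inhibition above about 79%, with every replicate also reaching it, limit read from the data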
Target sequence (P55789 whole entry, looked up): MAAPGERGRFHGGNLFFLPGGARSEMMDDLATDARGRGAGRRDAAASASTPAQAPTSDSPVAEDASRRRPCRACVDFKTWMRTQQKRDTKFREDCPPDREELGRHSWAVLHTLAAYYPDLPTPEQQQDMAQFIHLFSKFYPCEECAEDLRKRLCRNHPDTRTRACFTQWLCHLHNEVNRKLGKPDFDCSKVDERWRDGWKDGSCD
Cardio protect: modulators protecting cardiomyocytes from myocardial damage; H9c2 cardiomyocytes, H2O2 injury protection, ATPLite, 2 h; protection from H2O2 cell death, % at 20 µM; 0.63% of 360,000 active;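 active = compounds giving at least 50% protection of heart cells from peroxide-induced death in the single-dose screen, raw or plate-pattern-corrected value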
Numbers stand for hits; - = inactive; ? = inconclusive; . = no result given.

SMILES	PfG6PD inh	PHOSPHO1 block	M18AAP inhibitor	ALR H2O2 inh	Cardio protect
Cc1cs/c(=N\N=C2CCCCC2)n1Cc1ccco1	-	-	-	96	-
CN(C)c1ccc(C=c2c3ccccc3n3c2cc(-c2ccccc2)[n+]3C)cc1	-	.	.	.	-
COc1cc(OC)cc(C(=O)NCc2n[nH]c(=S)n2-c2ccccc2OC)c1	-	-	-	-	-
O=C(CSCc1ccc(Cl)cc1)Nc1ccc(O)cc1C(=O)O	-	-	-	96.3	-
Cc1csc(=O)n1CC(=O)OCC(=O)Nc1ccc(F)c(F)c1F	-	.	.	.	-
CC(C)C(Cl)=NOC(=O)Nc1ccc(S(N)(=O)=O)cc1	-	.	.	.	-
O=C(NCC1CCCO1)c1cc([N+](=O)[O-])ccc1Cl (stereo not given)	-	-	-	95.4	-
O=c1c2ccccc2nc(/C=C/c2ccccc2)n1CCc1ccccc1	-	-	-	-	-
Fc1cccc(CN2CCN(Cc3nc(CCc4ccccc4)no3)CC2)c1	-	-	-	-	-
O=C(c1ccccc1)c1ccc(CN2C(=O)c3ccccc3C2=O)o1	-	-	-	-	-
CC(Sc1nncs1)C(=O)Nc1ccc(S(=O)(=O)Nc2ncccn2)cc1 (stereo not given)	-	.	.	-	-
Cc1ccc(N(CC(=O)NC2CCCC2)C(=O)c2nsc(Cl)c2Cl)cc1	-	-	-	-	-
CC(C)OCC(O)CCc1n[nH]c(=S)n1-c1ccccc1 (stereo not given)	-	-	-	88	-
Cc1ccc(-c2nc(CSCC(=O)N3CCCC3)c(C)o2)cc1	-	-	-	99.1	-
CCn1ncc(C2=NOC(C(=O)Nc3cccc(C(C)=O)c3)C2)c1C (stereo not given)	-	-	-	97	-
CCCC(C)C(=O)Nc1nc(C)c(-c2csc(Nc3ccccc3OC)n2)s1 (stereo not given)	-	74.3	-	-	-
O=C(COc1cccc2cccnc12)NNC(=O)Nc1ccccc1	-	61	-	-	-
COc1ccc(C(=O)CSc2ncn[nH]2)cc1OC	-	76.6	-	-	-
O=C1CCCc2c1[nH]c1ccccc21	-	-	-	-	-
Cc1[nH]n2c(=O)cc(-c3ccc([N+](=O)[O-])cc3)nc2c1-c1ccccc1	-	.	-	89	-
Cc1[nH]c2ccc(C(=O)N3CCC(C(N)=O)CC3)cc2c1C	-	.	.	?	-
CCCn1c(NCc2cc(C)ccc2O)nc2ccccc21	-	-	30.4	.	-
COC(=O)CSc1nc(N)nc(C)c1Cl	-	-	-	-	-
CCOc1ccc(NC(=O)CN(C)C(=O)Cc2c(C)nc3ccccc3c2C)cc1OCC	-	-	-	-	-
CCOc1cc(Br)c(Br)c(C=Nc2ccc(NC(C)=O)cc2)c1O	-	-	-	-	94
SMILES	PfG6PD inh	PHOSPHO1 block	M18AAP inhibitor	ALR H2O2 inh	Cardio protect
N#CC1=C(N)OC2=C(C(=O)CC(c3ccco3)C2)C1c1ccc(OCc2c(F)cccc2Cl)cc1 (stereo not given)	-	-	-	-	-
COc1ccccc1-n1c(Cc2cccs2)n[nH]c1=S	-	-	-	-	-
COc1ccc(CC(=O)NNC(=S)NC(=O)c2cccnc2)cc1	-	85.0	-	-	-
COc1cc(/C=N/NC(=O)Cn2cnc3c2c(=O)n(C)c(=O)n3C)ccc1O	-	-	-	99.8	-
Cc1n[nH]c(=S)n1-c1ccc(Cl)cc1	-	-	-	89.1	-
CN(C)S(=O)(=O)c1cccc(-c2csc(N/N=C/c3ccco3)n2)c1	-	-	-	-	-
CC(C)(C)S(=O)(=O)/C(C#N)=N/Nc1ccc(Cl)cc1	-	-	-	99	-
Cc1ccc(-n2c(C)cc(C(=O)CSc3n[nH]c(N)n3)c2C)cc1	-	-	-	-	-
Cc1nc(S(=O)(=O)Nc2ccccc2C(=O)NCC2CC2)cn1C	-	63	-	-	-
COC(=O)C1CN(C(=O)COc2ccc(C)cc2)c2ccccc2O1 (stereo not given)	-	.	-	-	-
O=C(NCc1ccco1)c1cc2sccc2n1Cc1ccccc1	-	-	-	92.8	-
Fc1cccc(/C=N/Nc2ncnc3nc[nH]c23)c1	-	-	29.7	-	-
